We go through nine targets from the supplement of paper PMC11732987, “Enantioselective OTUD7B fragment discovery through chemoproteomics screening and high-throughput optimisation” (Communications Chemistry, 2025).

Unmarked numbers belong to inactive results.

Sequence of UniProt P54252 (P54252 whole entry): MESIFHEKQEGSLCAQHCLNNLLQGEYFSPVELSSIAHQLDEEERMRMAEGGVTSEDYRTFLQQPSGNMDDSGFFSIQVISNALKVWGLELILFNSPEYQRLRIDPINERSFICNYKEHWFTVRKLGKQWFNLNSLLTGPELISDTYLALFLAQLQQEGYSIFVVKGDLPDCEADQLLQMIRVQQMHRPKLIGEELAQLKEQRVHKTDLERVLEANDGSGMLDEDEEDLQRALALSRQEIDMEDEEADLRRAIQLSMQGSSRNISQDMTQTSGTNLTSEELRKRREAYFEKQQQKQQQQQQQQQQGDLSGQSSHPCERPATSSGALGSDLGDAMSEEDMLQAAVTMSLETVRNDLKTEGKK
Sequence of UniProt P51665 (P51665 whole entry): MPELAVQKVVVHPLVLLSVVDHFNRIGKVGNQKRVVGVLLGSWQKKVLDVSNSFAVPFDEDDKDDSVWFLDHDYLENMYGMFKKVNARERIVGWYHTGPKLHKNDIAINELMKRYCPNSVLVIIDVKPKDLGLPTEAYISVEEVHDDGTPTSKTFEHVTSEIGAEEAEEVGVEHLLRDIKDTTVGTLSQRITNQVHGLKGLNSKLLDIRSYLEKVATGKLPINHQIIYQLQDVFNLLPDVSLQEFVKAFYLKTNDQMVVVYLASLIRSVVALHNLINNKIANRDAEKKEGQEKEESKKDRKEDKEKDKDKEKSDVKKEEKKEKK
Sequence of UniProt P15374 (P15374 whole entry): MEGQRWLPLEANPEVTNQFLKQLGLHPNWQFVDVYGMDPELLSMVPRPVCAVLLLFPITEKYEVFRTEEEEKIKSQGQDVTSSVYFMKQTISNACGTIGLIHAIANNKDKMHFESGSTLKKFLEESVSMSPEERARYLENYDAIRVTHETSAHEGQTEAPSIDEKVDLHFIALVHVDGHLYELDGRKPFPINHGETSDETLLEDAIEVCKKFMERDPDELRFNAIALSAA
Sequence of UniProt Q96RU2 (Q96RU2 whole entry): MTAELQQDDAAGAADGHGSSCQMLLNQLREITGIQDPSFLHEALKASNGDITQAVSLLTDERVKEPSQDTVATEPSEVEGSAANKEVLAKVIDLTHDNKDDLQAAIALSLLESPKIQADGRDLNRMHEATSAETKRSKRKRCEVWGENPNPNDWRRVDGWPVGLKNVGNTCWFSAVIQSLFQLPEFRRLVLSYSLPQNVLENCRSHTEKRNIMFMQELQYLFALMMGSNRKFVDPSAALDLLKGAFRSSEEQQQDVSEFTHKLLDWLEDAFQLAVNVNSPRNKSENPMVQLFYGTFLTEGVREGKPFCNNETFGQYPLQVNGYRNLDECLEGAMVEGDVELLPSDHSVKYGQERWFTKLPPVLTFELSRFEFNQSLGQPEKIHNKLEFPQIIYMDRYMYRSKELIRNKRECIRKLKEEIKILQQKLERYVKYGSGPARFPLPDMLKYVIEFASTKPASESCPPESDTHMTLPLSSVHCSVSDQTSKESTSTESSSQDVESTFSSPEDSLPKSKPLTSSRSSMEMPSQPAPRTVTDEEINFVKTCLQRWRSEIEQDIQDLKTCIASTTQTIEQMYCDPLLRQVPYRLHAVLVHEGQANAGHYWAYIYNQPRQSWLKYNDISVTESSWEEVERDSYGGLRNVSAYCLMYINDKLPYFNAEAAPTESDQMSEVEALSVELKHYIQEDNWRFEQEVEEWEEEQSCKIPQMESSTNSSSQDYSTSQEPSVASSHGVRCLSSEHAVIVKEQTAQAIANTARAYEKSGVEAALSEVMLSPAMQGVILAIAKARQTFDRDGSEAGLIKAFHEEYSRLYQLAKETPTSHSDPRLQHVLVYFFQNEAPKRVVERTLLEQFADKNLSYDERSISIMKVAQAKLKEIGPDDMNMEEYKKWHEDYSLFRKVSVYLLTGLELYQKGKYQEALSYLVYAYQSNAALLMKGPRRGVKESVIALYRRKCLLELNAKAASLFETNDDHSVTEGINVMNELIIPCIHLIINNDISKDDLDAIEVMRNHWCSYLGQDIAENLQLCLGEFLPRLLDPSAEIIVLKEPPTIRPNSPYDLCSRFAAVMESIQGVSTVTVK
Sequence of UniProt Q86UV5 (Q86UV5 whole entry): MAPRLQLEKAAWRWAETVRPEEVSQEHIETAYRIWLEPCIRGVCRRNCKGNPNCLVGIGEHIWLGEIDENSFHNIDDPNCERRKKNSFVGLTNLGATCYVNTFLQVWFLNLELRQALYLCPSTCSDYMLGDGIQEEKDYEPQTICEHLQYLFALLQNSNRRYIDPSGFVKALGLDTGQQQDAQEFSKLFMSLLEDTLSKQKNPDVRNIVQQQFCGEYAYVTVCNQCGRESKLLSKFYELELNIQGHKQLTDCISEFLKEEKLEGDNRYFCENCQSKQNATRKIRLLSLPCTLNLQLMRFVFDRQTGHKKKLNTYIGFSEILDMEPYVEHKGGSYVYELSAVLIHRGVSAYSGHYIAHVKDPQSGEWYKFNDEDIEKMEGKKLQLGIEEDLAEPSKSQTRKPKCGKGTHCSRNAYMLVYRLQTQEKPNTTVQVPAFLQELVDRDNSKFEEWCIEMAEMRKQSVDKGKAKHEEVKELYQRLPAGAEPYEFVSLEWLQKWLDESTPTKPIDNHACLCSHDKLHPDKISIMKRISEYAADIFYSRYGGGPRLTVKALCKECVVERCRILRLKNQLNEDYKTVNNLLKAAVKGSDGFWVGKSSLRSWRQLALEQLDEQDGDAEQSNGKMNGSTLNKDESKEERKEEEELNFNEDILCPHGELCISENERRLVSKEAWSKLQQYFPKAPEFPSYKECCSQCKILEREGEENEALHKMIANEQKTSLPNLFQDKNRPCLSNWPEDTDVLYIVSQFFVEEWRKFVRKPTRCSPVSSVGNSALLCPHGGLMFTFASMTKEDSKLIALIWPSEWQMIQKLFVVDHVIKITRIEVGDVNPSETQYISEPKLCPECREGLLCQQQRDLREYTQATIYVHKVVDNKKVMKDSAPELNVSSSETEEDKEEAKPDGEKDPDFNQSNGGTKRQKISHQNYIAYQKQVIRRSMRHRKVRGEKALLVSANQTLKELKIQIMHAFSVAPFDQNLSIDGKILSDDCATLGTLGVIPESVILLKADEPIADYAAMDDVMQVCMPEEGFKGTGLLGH
Sequence of UniProt O00487 (O00487 whole entry): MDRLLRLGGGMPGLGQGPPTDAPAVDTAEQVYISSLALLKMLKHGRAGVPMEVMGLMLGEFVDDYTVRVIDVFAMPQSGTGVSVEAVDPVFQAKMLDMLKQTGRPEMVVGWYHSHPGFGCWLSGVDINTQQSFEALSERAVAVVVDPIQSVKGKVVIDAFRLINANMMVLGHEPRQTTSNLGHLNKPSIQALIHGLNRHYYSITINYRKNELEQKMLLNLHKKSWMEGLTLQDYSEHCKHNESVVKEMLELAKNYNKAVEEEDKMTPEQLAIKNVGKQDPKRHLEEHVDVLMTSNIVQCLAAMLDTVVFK
Sequence of UniProt Q9Y5K5 (Q9Y5K5 whole entry): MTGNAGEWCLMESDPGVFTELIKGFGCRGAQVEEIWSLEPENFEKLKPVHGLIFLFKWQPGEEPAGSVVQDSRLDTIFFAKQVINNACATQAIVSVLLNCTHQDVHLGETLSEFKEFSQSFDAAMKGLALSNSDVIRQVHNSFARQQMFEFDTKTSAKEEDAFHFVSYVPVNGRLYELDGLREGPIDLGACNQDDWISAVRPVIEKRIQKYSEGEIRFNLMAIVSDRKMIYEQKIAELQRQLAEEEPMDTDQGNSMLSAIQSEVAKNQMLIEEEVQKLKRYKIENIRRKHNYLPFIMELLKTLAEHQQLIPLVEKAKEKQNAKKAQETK
Sequence of UniProt Q9H9J4 (Q9H9J4 whole entry): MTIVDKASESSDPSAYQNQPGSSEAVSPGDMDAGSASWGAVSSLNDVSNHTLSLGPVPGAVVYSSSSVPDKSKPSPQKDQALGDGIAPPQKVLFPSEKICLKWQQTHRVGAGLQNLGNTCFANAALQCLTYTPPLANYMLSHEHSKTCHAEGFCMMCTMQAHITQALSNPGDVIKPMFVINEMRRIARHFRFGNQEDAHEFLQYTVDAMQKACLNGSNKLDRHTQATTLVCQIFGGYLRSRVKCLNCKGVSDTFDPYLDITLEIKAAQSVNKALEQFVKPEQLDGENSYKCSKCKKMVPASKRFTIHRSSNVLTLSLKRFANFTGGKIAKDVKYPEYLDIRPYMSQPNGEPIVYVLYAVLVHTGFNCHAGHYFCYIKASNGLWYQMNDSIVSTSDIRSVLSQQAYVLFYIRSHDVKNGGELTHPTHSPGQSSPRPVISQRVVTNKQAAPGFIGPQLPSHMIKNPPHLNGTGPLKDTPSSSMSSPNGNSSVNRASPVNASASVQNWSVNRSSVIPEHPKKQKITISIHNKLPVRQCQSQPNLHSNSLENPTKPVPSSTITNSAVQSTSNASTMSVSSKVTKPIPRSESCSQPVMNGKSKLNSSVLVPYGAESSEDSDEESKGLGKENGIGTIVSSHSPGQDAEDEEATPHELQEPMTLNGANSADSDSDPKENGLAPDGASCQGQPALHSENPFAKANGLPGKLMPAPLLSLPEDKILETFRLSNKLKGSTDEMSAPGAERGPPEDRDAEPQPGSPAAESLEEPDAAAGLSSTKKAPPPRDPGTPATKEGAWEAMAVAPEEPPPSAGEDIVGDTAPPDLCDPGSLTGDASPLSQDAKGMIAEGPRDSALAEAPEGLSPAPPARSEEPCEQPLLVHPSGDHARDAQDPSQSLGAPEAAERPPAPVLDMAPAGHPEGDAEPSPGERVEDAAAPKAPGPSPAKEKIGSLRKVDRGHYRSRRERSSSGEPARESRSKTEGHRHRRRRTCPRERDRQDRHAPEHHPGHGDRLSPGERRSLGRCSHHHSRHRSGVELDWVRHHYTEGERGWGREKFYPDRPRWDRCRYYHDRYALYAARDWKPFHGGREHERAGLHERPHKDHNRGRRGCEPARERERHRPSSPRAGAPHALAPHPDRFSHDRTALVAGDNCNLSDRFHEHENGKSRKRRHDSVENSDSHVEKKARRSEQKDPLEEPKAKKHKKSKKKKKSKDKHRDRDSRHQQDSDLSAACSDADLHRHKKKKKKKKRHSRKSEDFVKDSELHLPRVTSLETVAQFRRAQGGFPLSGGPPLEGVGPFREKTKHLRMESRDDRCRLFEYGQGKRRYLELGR

Compound in one experiment: ClCC(=O)NC1(CCCC1)C#N
Kind of experiment: log2 ratio of Biotin-Ahx-Ub-VS probe labelling (compound/DMSO); higher = less target engagement, active = hit call of the paper (q ≤ 0.05, log2 ratio ≤ -1). The settings on record: compound concentration: 50uM; treatment time: 3 h. The procedure: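 Round 2 competitive ABPP in HEK293T lysate. Compounds were tested at 50 and 200 µM for 3 h, followed by Biotin-Ahx-Ub-VS enrichment and diaPASEF LC-MS/MS. Values are the average log2 ratio (compound/DMSO) from an unpaired t-test (n=3 treated, n=26 DMSO).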
Consider USP42 (UniProt Q9H9J4), for which the “log2 ratio of Biotin-Ahx-Ub-VS probe labelling” value (from here on “log2 ratio”) was -0.155.

UniProt O00487: the “log2 ratio” value is 0.252.

As to UCHL3 (UniProt P15374), the “log2 ratio” value was -0.252.

With ATXN3 (UniProt P54252), the “log2 ratio” value was -0.261.

Turning to UCHL5 (UniProt Q9Y5K5), the “log2 ratio” value was -0.245.

In the case of MINDY4 (UniProt Q4G0A6), the “log2 ratio” value was -0.742.

On to USP48 (UniProt Q86UV5), for which the “log2 ratio” value was -0.156.

USP28 (UniProt Q96RU2): the “log2 ratio” value was 0.02.

Consider PSMD7 (UniProt P51665), for which the “log2 ratio” value was -1.2.

The same experiment, now with this note: compound concentration: 200uM; treatment time: 3 h.
In the case of USP42 (UniProt Q9H9J4), the “log2 ratio” value was -0.0948.

Take UniProt O00487: the “log2 ratio” value was 0.0206.

For UCHL3 (UniProt P15374), the “log2 ratio” value was -0.294.

In the case of ATXN3 (UniProt P54252), the “log2 ratio” value is 0.039.

In the case of UCHL5 (UniProt Q9Y5K5), the “log2 ratio” value is -0.19.

As to MINDY4 (UniProt Q4G0A6), the “log2 ratio” value was 0.517.

Consider USP48 (UniProt Q86UV5), for which the “log2 ratio” value is -0.0443.

Regarding USP28 (UniProt Q96RU2), the “log2 ratio” value was -0.257.

For PSMD7 (UniProt P51665), the “log2 ratio” value was -0.91.
